Experimental findings from publication PMC5700166 are described below.

Assay in all cases: protein-binding microarray (PBM); PBM: ~300 nM protein, 6 mM HEPES pH 7.8, 80 mM KCl, 0.5 mM EDTA, 0.5 mM EGTA, 6% glycerol, 35 ng/ul poly-dIdC, 1% milk, 1 h, room temperature; Ap Aiptasia and Nv Nematostella (sea anemones) / Co Capsaspora / Aq Amphimedon (sponge) / Dm Drosophila / Hu human; RHD is the Rel homology domain; high values mean tight binding
Common to all, as to conditions: dsDNA, one strand shown

In one assay the target is T1, GST-Ap-NF-kB RHD (Exaiptasia pallida (Aiptasia), UniProt A0A913YAJ5 2-422).
T1 sequence: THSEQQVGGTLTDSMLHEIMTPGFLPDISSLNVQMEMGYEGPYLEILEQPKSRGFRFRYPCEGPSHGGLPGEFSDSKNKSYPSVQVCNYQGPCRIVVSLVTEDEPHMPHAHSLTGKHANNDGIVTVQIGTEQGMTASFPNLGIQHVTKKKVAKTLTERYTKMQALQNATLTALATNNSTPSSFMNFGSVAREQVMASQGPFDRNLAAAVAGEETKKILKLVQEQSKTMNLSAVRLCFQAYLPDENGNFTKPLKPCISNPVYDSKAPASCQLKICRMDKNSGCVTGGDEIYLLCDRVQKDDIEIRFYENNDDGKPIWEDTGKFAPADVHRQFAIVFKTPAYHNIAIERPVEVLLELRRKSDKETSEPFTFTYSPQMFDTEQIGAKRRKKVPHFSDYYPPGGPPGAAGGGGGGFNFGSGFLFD

Assay [1] addresses T2, GST-Nv-NF-kB (Cys allele) (Nematostella vectensis, UniProt E5G601 2-411).
T2 sequence: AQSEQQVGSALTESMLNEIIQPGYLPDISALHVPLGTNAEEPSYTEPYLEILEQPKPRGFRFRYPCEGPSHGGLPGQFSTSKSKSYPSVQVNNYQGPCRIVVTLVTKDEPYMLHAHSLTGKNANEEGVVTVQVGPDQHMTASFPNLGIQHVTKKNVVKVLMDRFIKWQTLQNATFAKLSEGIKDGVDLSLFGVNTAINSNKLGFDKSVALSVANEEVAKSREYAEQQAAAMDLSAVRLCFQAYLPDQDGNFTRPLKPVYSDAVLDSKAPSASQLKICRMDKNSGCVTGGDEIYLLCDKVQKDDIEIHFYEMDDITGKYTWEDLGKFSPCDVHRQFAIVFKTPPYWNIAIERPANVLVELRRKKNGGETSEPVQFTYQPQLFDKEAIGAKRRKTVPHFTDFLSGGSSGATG

Another assay concerns the target T3, GST-Co-NF-kB (Capsaspora owczarzaki, UniProt F1ARL5 200-546).
T3 sequence: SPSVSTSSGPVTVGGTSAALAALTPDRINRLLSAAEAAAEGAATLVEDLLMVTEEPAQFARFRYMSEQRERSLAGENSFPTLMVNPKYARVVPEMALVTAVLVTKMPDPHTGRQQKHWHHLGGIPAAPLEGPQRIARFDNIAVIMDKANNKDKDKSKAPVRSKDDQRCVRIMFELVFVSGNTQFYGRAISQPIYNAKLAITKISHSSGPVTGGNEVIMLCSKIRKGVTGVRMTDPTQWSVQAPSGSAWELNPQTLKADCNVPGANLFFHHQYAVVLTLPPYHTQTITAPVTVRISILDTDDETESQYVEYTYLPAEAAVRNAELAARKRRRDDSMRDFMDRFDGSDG

For a further assay, the target named is T4, GST-Dm-Relish (Drosophila melanogaster, UniProt Q94527 99-473).
T4 sequence: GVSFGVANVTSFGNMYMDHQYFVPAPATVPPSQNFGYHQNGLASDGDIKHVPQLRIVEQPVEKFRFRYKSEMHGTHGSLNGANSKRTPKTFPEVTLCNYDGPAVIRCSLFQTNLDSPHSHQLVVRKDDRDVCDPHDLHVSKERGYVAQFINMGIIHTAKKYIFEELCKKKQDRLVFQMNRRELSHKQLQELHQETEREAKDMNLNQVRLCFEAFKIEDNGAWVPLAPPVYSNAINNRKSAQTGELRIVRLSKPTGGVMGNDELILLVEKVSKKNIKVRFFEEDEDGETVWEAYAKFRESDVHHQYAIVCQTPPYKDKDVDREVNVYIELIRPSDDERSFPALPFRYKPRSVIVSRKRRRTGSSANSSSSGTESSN

The target in the next assay is T5, GST-Aq-NF-kB (Amphimedon queenslandica, UniProt A9Y5G7 2-389).
T5 sequence: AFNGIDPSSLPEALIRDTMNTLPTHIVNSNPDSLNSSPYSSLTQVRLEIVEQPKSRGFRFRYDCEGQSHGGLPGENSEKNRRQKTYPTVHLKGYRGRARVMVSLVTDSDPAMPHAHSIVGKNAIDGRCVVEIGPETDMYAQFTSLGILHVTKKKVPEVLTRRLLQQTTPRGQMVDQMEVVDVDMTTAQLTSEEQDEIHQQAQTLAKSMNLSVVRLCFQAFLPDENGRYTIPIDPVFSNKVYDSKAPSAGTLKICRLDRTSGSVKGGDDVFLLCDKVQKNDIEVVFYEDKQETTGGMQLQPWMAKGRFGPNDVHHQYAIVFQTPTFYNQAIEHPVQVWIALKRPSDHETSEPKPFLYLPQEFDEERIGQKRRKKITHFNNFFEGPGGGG

Take “CCGATTAACATCAAACTTTCCCATGATGTTAATCGGGTCTTGATTCGCTTGACGCTGCTG”: the binding signal with GST-Ap-NF-kB RHD was 3.24 z-score; in assay [1], 4.83 z-score; with GST-Co-NF-kB it was 4.07 z-score; in the assay with GST-Dm-Relish, 1.39 z-score; with GST-Aq-NF-kB, 5.27 z-score.
On to “CCGATTAACATCAGGGGTTTACCTGATGTTAATCGGGTCTTGATTCGCTTGACGCTGCTG”, for which the binding signal with GST-Ap-NF-kB RHD stood at 5.65 z-score; in assay [1], 5.44 z-score; with GST-Co-NF-kB, 1.56 z-score; with GST-Dm-Relish it was 9.7 z-score; in the assay with GST-Aq-NF-kB, 6.9 z-score.
Taken in the same sequence, the figures for “CCGATTAACATCAGGGGTATACCTGATGTTAATCGGGTCTTGATTCGCTTGACGCTGCTG” were 4.25 z-score, 2.43 z-score, 3.98 z-score, 4.15 z-score and 4.94 z-score.
As for “CCGATTAACATCACCAAATTCCCTGATGTTAATCGGGTCTTGATTCGCTTGACGCTGCTG”, the binding signal with GST-Ap-NF-kB RHD turned out to be 4.1 z-score; in assay [1], 4.67 z-score; in the assay with GST-Co-NF-kB it was 3.82 z-score; with GST-Dm-Relish, 4.02 z-score; with GST-Aq-NF-kB, 4.03 z-score.
For “CCGATTAACATCACCCAGGGAAATGATGTTAATCGGGTCTTGATTCGCTTGACGCTGCTG” the same measures were 1.54 z-score, 2.66 z-score, 2.73 z-score, 1.46 z-score and 2.69 z-score.
Taken in the same sequence, the figures for “CCGATTAACATCAGGAGAACCCCTGATGTTAATCGGGTCTTGATTCGCTTGACGCTGCTG” were 4 z-score, 3.59 z-score, 1.26 z-score, 3.65 z-score and 5.68 z-score.
Consider “CCGATTAACATCAGGAATTCCCATGATGTTAATCGGGTCTTGATTCGCTTGACGCTGCTG”, for which the binding signal came out at 6.4 z-score with GST-Ap-NF-kB RHD; 5.88 z-score in assay [1]; 4.61 z-score in the assay with GST-Co-NF-kB; 7.97 z-score with GST-Dm-Relish; 7.09 z-score in the assay with GST-Aq-NF-kB.
With “CCGATTAACATCAGGGGACGGGATGATGTTAATCGGGTCTTGATTCGCTTGACGCTGCTG”, the binding signal in the assay with GST-Ap-NF-kB RHD was 4.78 z-score; in assay [1], 3.92 z-score; with GST-Co-NF-kB it was 2.14 z-score; in the assay with GST-Dm-Relish, 1.43 z-score; in the assay with GST-Aq-NF-kB, 3.92 z-score.
Consider “CCGATTAACATCAGGGGCAACCCTGATGTTAATCGGGTCTTGATTCGCTTGACGCTGCTG”, for which the binding signal with GST-Ap-NF-kB RHD was 2.71 z-score; in assay [1], 2.89 z-score; with GST-Co-NF-kB it was 2.31 z-score; with GST-Dm-Relish, 3.06 z-score; with GST-Aq-NF-kB, 5.52 z-score.
Consider “CCGATTAACATCAAATTGCCCCCTGATGTTAATCGGGTCTTGATTCGCTTGACGCTGCTG”, for which the binding signal with GST-Ap-NF-kB RHD is 4.13 z-score; in assay [1], 3.94 z-score; in the assay with GST-Co-NF-kB, 4.71 z-score; with GST-Dm-Relish, 3.33 z-score; in the assay with GST-Aq-NF-kB, 4.88 z-score.
Taken in the same sequence, the figures for “CCGATTAACATCAGGGAATCCTATGATGTTAATCGGGTCTTGATTCGCTTGACGCTGCTG” were 3.36 z-score, 4.16 z-score, 2.52 z-score, 7.42 z-score and 4.15 z-score.
For “CCGATTAACATCAAGGGATTTTCTGATGTTAATCGGGTCTTGATTCGCTTGACGCTGCTG” the same measures were 5.78 z-score, 6.63 z-score, 1.57 z-score, 6.57 z-score and 6.65 z-score.
Take “CCGATTAACATCAGGGGGTGATATGATGTTAATCGGGTCTTGATTCGCTTGACGCTGCTG”: the binding signal in the assay with GST-Ap-NF-kB RHD was determined as 3.88 z-score; in assay [1] it was 3.66 z-score; with GST-Co-NF-kB, 4.73 z-score; with GST-Dm-Relish, 2.63 z-score; with GST-Aq-NF-kB, 4.56 z-score.
For “CCGATTAACATCAGGGGCTACCCTGATGTTAATCGGGTCTTGATTCGCTTGACGCTGCTG” the same measures were 4.03 z-score, 3.47 z-score, 1.76 z-score, 3.48 z-score and 6.2 z-score.
Turning to “CCGATTAACATCAAGGGGGGAGATGATGTTAATCGGGTCTTGATTCGCTTGACGCTGCTG”, the binding signal with GST-Ap-NF-kB RHD amounted to 5.84 z-score; in assay [1], 5.1 z-score; in the assay with GST-Co-NF-kB, 6.56 z-score; with GST-Dm-Relish, 2.93 z-score; with GST-Aq-NF-kB, 4.98 z-score.
For “CCGATTAACATCAACCACCCCCCTGATGTTAATCGGGTCTTGATTCGCTTGACGCTGCTG” the same measures were 3.74 z-score, 2.31 z-score, 4.22 z-score, 4.6 z-score and 3.9 z-score.
With “CCGATTAACATCACTTCCCCCCATGATGTTAATCGGGTCTTGATTCGCTTGACGCTGCTG”, the binding signal came out at 4.7 z-score with GST-Ap-NF-kB RHD; 4.18 z-score in assay [1]; 8.31 z-score with GST-Co-NF-kB; 3.34 z-score in the assay with GST-Dm-Relish; 3.86 z-score with GST-Aq-NF-kB.
Take “CCGATTAACATCACCCGGGAAAATGATGTTAATCGGGTCTTGATTCGCTTGACGCTGCTG”: the binding signal with GST-Ap-NF-kB RHD amounted to 2.61 z-score; in assay [1] it was 3.28 z-score; in the assay with GST-Co-NF-kB, 5.18 z-score; with GST-Dm-Relish it was 1.52 z-score; with GST-Aq-NF-kB it was 2.6 z-score.
In the case of “CCGATTAACATCAAAATTCCCGGTGATGTTAATCGGGTCTTGATTCGCTTGACGCTGCTG”, the binding signal came out at 4.57 z-score in the assay with GST-Ap-NF-kB RHD; 5.96 z-score in assay [1]; 5.57 z-score with GST-Co-NF-kB; 6.54 z-score in the assay with GST-Dm-Relish; 5.5 z-score in the assay with GST-Aq-NF-kB.
Taken in the same sequence, the figures for “CCGATTAACATCAAACACCCCCCTGATGTTAATCGGGTCTTGATTCGCTTGACGCTGCTG” were 4.89 z-score, 4.54 z-score, 4.93 z-score, 5.5 z-score and 5.86 z-score.
“CCGATTAACATCACTGGGATTTCTGATGTTAATCGGGTCTTGATTCGCTTGACGCTGCTG”: the binding signal with GST-Ap-NF-kB RHD is 2.53 z-score; in assay [1], 1.96 z-score; with GST-Co-NF-kB, 1.15 z-score; in the assay with GST-Dm-Relish it was 5.55 z-score; with GST-Aq-NF-kB, 2.37 z-score.
For “CCGATTAACATCAGGGGGTGTTATGATGTTAATCGGGTCTTGATTCGCTTGACGCTGCTG” the same measures were 4.69 z-score, 4.31 z-score, 3.42 z-score, 4.34 z-score and 5.4 z-score.
Taken in the same sequence, the figures for “CCGATTAACATCAGGGAGATTTATGATGTTAATCGGGTCTTGATTCGCTTGACGCTGCTG” were 3.69 z-score, 5.42 z-score, 2.8 z-score, 1.71 z-score and 5.99 z-score.
For “CCGATTAACATCAGGGCAGCCCCTGATGTTAATCGGGTCTTGATTCGCTTGACGCTGCTG” the same measures were 4.41 z-score, 4.88 z-score, 1.25 z-score, 4.16 z-score and 7.43 z-score.
As to “CCGATTAACATCATGGGAAAAAATGATGTTAATCGGGTCTTGATTCGCTTGACGCTGCTG”, the binding signal with GST-Ap-NF-kB RHD turned out to be 1.94 z-score; in assay [1], 3.64 z-score; with GST-Co-NF-kB it was 4.93 z-score; with GST-Dm-Relish, 1.7 z-score; with GST-Aq-NF-kB it was 2.57 z-score.
Turning to “CCGATTAACATCAGGCTTCCCCCTGATGTTAATCGGGTCTTGATTCGCTTGACGCTGCTG”, the binding signal in the assay with GST-Ap-NF-kB RHD is 5.74 z-score; in assay [1] it was 5.65 z-score; in the assay with GST-Co-NF-kB it was 6.8 z-score; with GST-Dm-Relish, 6.44 z-score; in the assay with GST-Aq-NF-kB, 5.57 z-score.
Taken in the same sequence, the figures for “CCGATTAACATCAGGGGAGTTAATGATGTTAATCGGGTCTTGATTCGCTTGACGCTGCTG” were 4.13 z-score, 4.06 z-score, 3.34 z-score, 3.14 z-score and 3.63 z-score.
For “CCGATTAACATCAGGGAAATAAATGATGTTAATCGGGTCTTGATTCGCTTGACGCTGCTG” the same measures were 2.39 z-score, 4.44 z-score, 4.38 z-score, 2.1 z-score and 4.44 z-score.
